Data taken from PubChem BioAssay AID623911 (Vanderbilt High Throughput Screening Facility, 2012).
The campaign covered roughly 2,100 compounds. About 770 (37%) were called active. The list shows a part of the results. A number with no mark means an inactive call.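 The calls were made as follows: active = by-eye trace score of 1 for enhancers or -1 for inhibitors, so actives lie on both sides (some results past the limit were not filed as active); inactive = score 0, or 3 fluorescent, or 4 baseline rise.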

Biological target: G protein-activated inward rectifier potassium channel 2 (Homo sapiens) + G protein-activated inward rectifier potassium channel 1 (Homo sapiens) (UniProt P48051+P48549)
Sequence (P48051 whole entry, looked up): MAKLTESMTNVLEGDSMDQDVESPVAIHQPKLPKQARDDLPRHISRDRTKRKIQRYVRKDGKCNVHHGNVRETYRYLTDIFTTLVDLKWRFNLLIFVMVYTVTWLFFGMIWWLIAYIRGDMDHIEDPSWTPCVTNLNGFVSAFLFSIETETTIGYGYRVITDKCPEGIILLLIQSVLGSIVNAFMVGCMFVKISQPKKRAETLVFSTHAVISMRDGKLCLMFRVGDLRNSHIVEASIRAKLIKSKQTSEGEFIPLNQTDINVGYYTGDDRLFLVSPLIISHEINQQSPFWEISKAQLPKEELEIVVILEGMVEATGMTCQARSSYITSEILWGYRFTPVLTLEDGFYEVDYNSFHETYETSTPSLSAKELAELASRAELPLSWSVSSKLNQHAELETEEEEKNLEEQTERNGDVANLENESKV
Sequence (P48549 whole entry, looked up): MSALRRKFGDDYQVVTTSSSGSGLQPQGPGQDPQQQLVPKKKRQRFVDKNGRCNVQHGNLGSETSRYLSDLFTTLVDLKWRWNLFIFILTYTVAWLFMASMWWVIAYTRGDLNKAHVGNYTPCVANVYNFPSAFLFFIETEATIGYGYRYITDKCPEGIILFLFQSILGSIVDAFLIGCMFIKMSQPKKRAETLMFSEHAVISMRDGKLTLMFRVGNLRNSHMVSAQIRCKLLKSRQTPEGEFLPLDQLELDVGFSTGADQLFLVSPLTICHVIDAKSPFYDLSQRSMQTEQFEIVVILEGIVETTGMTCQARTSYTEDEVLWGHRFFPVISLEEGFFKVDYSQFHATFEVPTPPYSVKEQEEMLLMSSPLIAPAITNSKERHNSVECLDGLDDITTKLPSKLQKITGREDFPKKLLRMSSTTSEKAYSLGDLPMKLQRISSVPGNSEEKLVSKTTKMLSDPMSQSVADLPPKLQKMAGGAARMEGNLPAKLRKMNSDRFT
Assay: GIRK1/2 thallium flux modulators, retest, confirmation, cell-based, HEK293 rmGlu8/hGIRK1/2, FluoZin-2 (AID 623911)
Details: HEK293 rmGlu8/hGIRK1/2, thallium flux FluoZin-2; actives lie on both sides; glutamate co-added at its EC20 level

| Structure (SMILES) | manual score |
| --- | --- |
| Cc1ccc(NC(=O)c2cc(NC(=O)CCC(=O)O)ccc2N2CCCCC2)cc1 | 0 |
| CCOC(=O)Cc1csc(NC(=S)NC(=O)c2ccccc2C)n1 | 1 (active) |
| CCCCN(CCCC)c1ccc(C(=O)c2ccccc2C(=O)O)c(O)c1 | 0 |
| CCCCCCCC1CC(CSC(=N)N)OC1=O (configuration not stated) | -1 (active) |
| C/C(N)=C(/C#N)C(=O)CSc1nc2cc(Cl)ccc2c(=O)n1-c1ccc(C)cc1 | 0 |
| COc1ccc(N2CCN(c3nc4c(c(=O)n(C)c(=O)n4C)n3Cc3ccccc3)CC2)cc1 | -1 (active) |
| Cc1ccc2c(c1)NC(=O)CC(c1ccccc1)=N2 | 0 |
| S=c1[nH]cnc2scc(-c3ccccc3)c12 | 1 (active) |
| CC(=O)c1cccc(NC(=S)NC(=O)c2cccc(Cl)c2)c1 | 1 (active) |
| O=C(N/N=C1\CCCc2ccccc21)c1ccc([N+](=O)[O-])cc1 | 0 |
| C=COCCNC(=O)Nc1ccc(Cl)c(Cl)c1 | 0.5 |
| CCCCOc1cccc(OCCCC)c1C(=O)Nc1cc(C)on1 | -1 (active) |
| Nc1nc2n(n1)C(c1cccs1)CC(c1ccc(F)cc1)N2 (configuration not stated) | 0 |
| O=C(O/N=C\c1ccc(N2CCCCC2)c([N+](=O)[O-])c1)c1c(F)cccc1F | 0 |
| COC(=O)c1sc(NC(=S)NC(=O)c2ccccc2)nc1C | 1 (active) |
| O=c1c2ccccc2[nH]c(=S)n1CCN1CCN(Cc2ccccc2)CC1 | 0 |
| COc1cccc(NC(=O)Cn2cc(C#N)c3ccccc32)c1 | 1 (active) |
| CCCCN(C)C1=Nc2cccc3cccc1c23 | -1 (active) |
| Cc1ccnc(NC(=S)NC(=O)/C=C/c2ccco2)c1 | 0 |
| CCCCCCN1C2=NCCN2c2ccccc21 | -1 (active) |
| CCCC1COC(Cn2cncn2)(c2ccc(C)cc2)O1 (configuration not stated) | 0 |
| CC1=NN(c2ccccc2)C(=O)/C1=C\c1c(C)[nH]n(-c2ccccc2)c1=O | 0 |
| CCc1ccc(/C=C/C(=O)c2cc(Br)ccc(=O)c2O)cc1 | 1 (active) |

| Structure (SMILES) | manual score |
| --- | --- |
| CC1CN(C2CC(C)(C)NC(C)(C)C2)CCC1=O (configuration not stated) | 0 |
| CCCCSc1nc(N)c(NC(=O)c2ccco2)c(=O)[nH]1 | 0 |
| CCN1CCCC1CNC(=O)C1CCN(Cc2nc(-c3cccc(Br)c3)oc2C)CC1 (configuration not stated) | -1 (active) |
| CN1C=CC2=C(C#N)C(N)C(C#N)(C#N)C(c3ccccc3)C2C1 (configuration not stated) | 3 |
| Cc1cccc(NC(=O)COc2ccc(Br)cc2/C=N/O)c1 | 0 |
| O=C(C1CCCN(Cc2cccs2)C1)N1CCCCCC1 (configuration not stated) | 0 |
| O=C1CCC(/C=C/c2ccccc2)=NN1Cc1ccc(Cl)c(Cl)c1 | 0 |
| c1ccc2c(NC3CCCC3)nnc(NC3CCCC3)c2c1 | -1 (active) |
| CCc1nc(SCc2ccc(F)cc2)[nH]c(=O)c1C#N | 3 |
| O=C(NNC(=O)c1cc(-c2ccccc2)n(-c2ccccc2)n1)c1cccc([N+](=O)[O-])c1 | 0 |
| COc1ccc(CNc2nc(-c3cccnc3)nn2C(=O)c2ccco2)cc1 | 0 |
| Cc1ccc(C2C3=C(NCCN=C3c3ccccc3)C(=O)N2c2ccccc2)cc1 (configuration not stated) | -1 (active) |
| Cc1ccc(C(=O)NNC(=S)NC(=O)COc2ccccc2)cc1 | 1 (active) |
| COc1cc(Cl)cc2c1Sc1ccccc1/C2=C/CCN(C)C | -1 (active) |
| CCC1(C)Cc2c(sc3[nH]c(=S)n(Cc4ccccc4)c(=O)c23)CO1 (configuration not stated) | 1 (active) |
| COc1cccc(C(=O)NCc2cn3ccsc3n2)c1 | 0 |
| CCOc1ccc(C(=O)CN2CCN(S(=O)(=O)c3ccc(Br)cc3)CC2)cc1 | 0 |
| COc1cc(/C=C(\C#N)C(=O)Nc2cccnc2)ccc1OC(C)C | 0 |
| Oc1[nH]c2ccccc2c1N=NC(=S)NCC1CCCO1 (configuration not stated) | 0.5 |
| O=C(NCc1ccccc1)C(=O)Nc1nc(C23CC4CC(CC(C4)C2)C3)cs1 | 0 |
| Fc1cc(Br)ccc1NC(=S)NCCc1ccccc1 | 0 |
| CN1CC=C2C(C#N)=C(N)C(C#N)(C#N)[C@H](c3cccc(Cl)c3)C2C1 (some centres not stated) | 3 |
| Cc1ccc(N2CC(C(=O)Oc3cccc(N4C(=O)CCC4=O)c3)CC2=O)cc1 (configuration not stated) | 0 |

| Structure (SMILES) | manual score |
| --- | --- |
| CCOC(=O)N1CCC(n2c(=S)[nH]c3ccccc3c2=O)CC1 | 0 |
| CCN(CC)c1ccc(NC(=O)c2nc3nc(C)cc(C(F)F)n3n2)cc1 | 0 |
| Cc1nn(CC(=O)Nc2ccc(Cl)c(S(=O)(=O)N(C)C)c2)c(C)c1[N+](=O)[O-] | 1 (active) |
| Cn1cccc1CNC1CCCC1 | 0 |
| CN(C(=O)c1cccnc1)c1nnc(-c2cnccn2)s1 | 0 |
| CCCCNC(=S)N/N=C1\C(=O)c2cccc3cccc1c23 | 0 |
| CCC1(C)OCC(Cn2c3ccccc3c3ccccc32)O1 (configuration not stated) | 0 |
| Cc1ccc(N2C(=S)N=C(Nc3ccccc3C)C23CCOC(C)(C)C3)cc1 (configuration not stated) | 1 (active) |
| CCCCn1c(-c2ccc(Cl)cc2)nc2c(=O)n(C)c(=O)[nH]c21 | 0 |
| Cc1cccc(C(=O)NNC(=O)C(=O)NC(C)(C)C)c1 | 1 (active) |
| Cc1ccc(NC(=S)c2nc3ccccc3[nH]2)c(C)c1 | 1 (active) |
| CCOC(=O)Cn1c(=O)oc2cc(S(=O)(=O)NCCCc3ccccc3)ccc21 | 0 |
| O=C(NC(=Nc1ccccc1)N1CCOCC1)Nc1ccccc1 | 1 (active) |
| COC(=O)c1cc(CSc2nc3ccc(C)cc3[nH]2)oc1C | -1 (active) |
| NC(=O)c1ccc(Cc2ncc(C(F)(F)F)cc2Cl)s1 | 0 |
| COC(=O)c1c(NS(=O)(=O)c2cccs2)sc2c1CCCC2 | 1 (active) |
| Cc1ccc(-n2nc(-c3cccs3)cc2C(=O)NCC2CCCO2)c(C)c1 (configuration not stated) | -1 (active) |
| CCn1c(CCNC(=O)c2cccs2)nnc1SCC(=O)Nc1ccc(Cl)cc1 | 0 |
| Cc1cccc(OCC(O)CN2C(C)(C)CC(O)CC2(C)C)c1 (configuration not stated) | 0 |
| O=C(NC(=S)Nn1cnc2c(cnn2-c2ccccc2)c1=O)c1ccc(Oc2ccccc2)cc1 | 0 |
| CC(Nc1nc(N2CCCC2)nc2ccccc12)c1ccccc1 (configuration not stated) | -1 (active) |
| Cc1ccc(NC2=NC(=S)N(CC#N)C23CCCCC3)cc1 | 0 |
| COc1ccc(NC(=S)SC)cc1OC | 0 |

| Structure (SMILES) | manual score |
| --- | --- |
| CCn1c(SCC(N)=O)nc2sc3c(c2c1=O)CCCC3 | 1 (active) |
| C/C(CC(O)c1ccc2ccccc2n1)=N/O (configuration not stated) | 0 |
| Cn1c(SCC(=O)c2cc3ccccc3o2)nnc1-c1ccccc1 | 0 |
| COC(=O)c1ccccc1NC(=S)NC(=O)c1ccc(C)cc1 | 1 (active) |
| CCC(=O)N1CCN(c2ccccc2NC(=O)COc2cccc(C)c2)CC1 | -1 (active) |
| Fc1ccc(/C=N/n2c(-c3cccs3)n[nH]c2=S)cc1 | 1 (active) |
| Cc1ccccc1C(=O)NC(=S)Nc1sc2c(c1C#N)CCCC2 | 0 |
| NC(=O)SCC(=O)Nc1cccc(Cl)c1 | 1 (active) |
| CCC1=NN(C(=O)c2cccc(Br)c2)C(O)(c2ccc(Br)cc2)C1 (configuration not stated) | 0 |
| COc1ccc(/C=N/n2c(-c3cccs3)n[nH]c2=S)cc1 | 1 (active) |
| O=C1c2ccccc2NC(c2ccc(-c3cccc(Cl)c3)o2)N1O (configuration not stated) | 0.5 |
| C1CCC2(CC1)OCC1(CO2)COC2(CCCCC2)OC1 | 0 |
| CC(C)(C)NC(=O)C(c1ccncc1)N(C(=O)c1csnn1)c1ccccc1 (configuration not stated) | 0 |
| COCCN(C(=O)Cc1cccs1)C(C(=O)NCc1ccc(OC)cc1)c1ccccc1 (configuration not stated) | 0 |
| CN(C=O)CP(=O)(O)CCN1CCCC1=O | 0 |
| COc1ccc(N/C(C)=C2/C(=O)C(=O)N(CCO)C2c2ccc(Br)cc2)cc1 (configuration not stated) | 0 |
| O=C(Nc1nnc(-c2cccs2)o1)c1cccc(F)c1 | 1 (active) |
| O=C(O)c1ccccc1C(=O)Nc1ccc(-c2csc(-c3ccccc3)n2)cc1 | 0 |
| Cc1ccccc1Cn1c(-c2cncs2)nc2ccccc21 | 0 |
| Cc1ccccc1NC(=S)c1nc2ccccc2[nH]1 | 1 (active) |
| COc1ccc(-c2nnc(NC(=O)c3ccc(S(=O)(=O)N4COCC4(C)C)cc3)o2)cc1 | 1 (active) |
| Cc1occc1C(=O)Nc1cccc(C(F)(F)F)c1 | 0 |
| CCNc1ccc2noc3c2c1C(=O)c1ccccc1-3 | 0 |

| Structure (SMILES) | manual score |
| --- | --- |
| Cc1ccc(-n2c(CSc3nc(C)cc(C)n3)nnc2SCC(=O)NCc2ccco2)cc1 | 0 |
| CC(C)CCOP(=O)(c1ccc(N(C)C)cc1)C(O)c1ccccn1 (configuration not stated) | 0 |
| O=C(NC(=S)N1CCN(Cc2ccc3c(c2)OCO3)CC1)c1cccc(Br)c1 | 1 (active) |
| O=C(NC(=S)NCc1ccccc1)c1ccccc1F | 0.5 |
| CCOC(=O)c1cccc(-n2c(C)cc(C=O)c2C)c1 | 0 |
| FC(F)(F)c1ccc2nnc(-c3c(Cl)cccc3Cl)n2c1 | 0 |
| CCN(c1ccc2c(c1)OCO2)S(=O)(=O)c1cc(Br)cc2c1N(C(=O)C1CC1)CC2 | -1 (active) |
| Nc1sccc1C(=O)c1ccccc1 | 0 |
| O=C1NC(=S)S/C1=C\c1ccc(SCc2ccccc2)o1 | 0.5 |
| CC(C)CCNC(=O)C(C)N(Cc1ccc(F)cc1)C(=O)c1ccc(CN2CCCCC2)o1 (configuration not stated) | -1 (active) |
| O=C(NC(=S)N1CCN(c2ccc(Cl)cc2[N+](=O)[O-])CC1)c1ccco1 | 1 (active) |
| O=C(CSc1nc2ccc(Cl)cc2[nH]1)Nc1ccc2c(c1)CCC2 | 0 |
| CC(C)Cc1nnc(NC(=O)CSc2nc(=O)cc(N)n2-c2ccccc2)s1 | 0 |
| CCCCOC(=O)Nc1ccc(C(=O)OCCC)cc1 | 0 |
| O=C(Nc1ccc(Br)cc1)C1CCC(=O)N1Cc1ccccc1Cl (configuration not stated) | 0 |
| CCOC(=O)CSc1cccc2cccnc12 | 0 |
| Cc1ccccc1CNC(=O)Nc1cccs1 | 1 (active) |
| CCCCc1ccc(NC(=S)Nc2ccc(Cl)c(S(=O)(=O)N(C)C)c2)cc1 | 1 (active) |
| CSc1cccc(NC(=O)COc2ccccc2)c1 | 1 (active) |
| CC(/C=N/n1c(C2CCCCC2)n[nH]c1=S)=C\c1ccccc1 | 0 |
